# Shown are actives, neighbours in structure and some others; about 6.5% of the full set was active somewhere.
# HCMV antiviral = human cytomegalovirus inhibition; HFF cells, HCMV-luciferase reporter, 72 h; active compounds read low; activity change, negative = inhibition, % at 57.5 µM; actives 4.5% (n = 410,000); AID 1259415; in the data active means activity change below about -60%; inconclusive means no clear call, values can overlap the other calls; inactive means above about -39%
#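 Inhibition of viral replication was scored as loss of reporter luminescence in HFFs infected with HCMV-luciferase (MOI 1 PFU/cell) for 72 h; compounds tested at 2 doses, normalized to buffer and Salinomycin controls.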
# FMDV inh = blocks foot and mouth disease virus | FMDV antiviral cell-based qHTS | Potency, µM (titrated, usually from 57.9 µM), inactives show at the highest dose activity change, negative = inhibition, hits mostly inhibitors | actives 1.2% (n = 410,000); calls by dose curve; tested in HEK293T cells; further: read-out not given here; potency means the concentration at half of the fitted maximal effect; nearly all actives have a fitted effect of over 45% in size
# VACV mCherry inh = inhibitors of vaccinia virus infection (mCherry reporter signal) | Vaccinia virus mCherry reporter infection, fluorescence | actives 0.63% (n = 310,000) | Potency, µM (series often up to 36.5 µM), inactives show at the highest dose activity change, negative = inhibition, most hits filed as inhibitors; calls by dose curve; tested in A549 cells; further: potency means the concentration at half of the fitted maximal effect; nearly all actives have a fitted effect of over 35% in size
# Lassa entry inh = inhibitors of Lassa virus binding or cell entry | Potency, µM (top dose mostly 37.9 µM), inactives show at the highest dose activity change, negative = inhibition, hits mostly inhibitors | AID 540256 | actives 1.2% (n = 300,000) | Lassa virus pseudotype entry inhibition, cell reporter; calls by dose curve; tested in HEK293 cells; further: potency means the concentration at half of the fitted maximal effect; nearly all actives have a fitted effect of over 50% in size
# Marburg entry inh = inhibitors of Marburg virus binding or cell entry | Marburg virus pseudotyped entry inhibition, cell reporter | Potency, µM (titrated, usually from 37.8 µM), inactives show at the top dose activity change, negative = inhibition, hits mostly inhibitors | actives 1.8% (n = 300,000) | AID 540276; calls by dose curve; tested in HEK293 cells; further: potency means the concentration at half of the fitted maximal effect
# Vaccinia Venus = vaccinia inhibition (Venus reporter); Vaccinia virus Venus reporter expression, fluorescence; Potency, µM (highest dose often 36.5 µM), for the others: at the highest dose activity change, negative = inhibition, most hits filed as inhibitors; actives 0.46% (n = 330,000); AID 720580; calls by dose curve; tested in A549 cells; further: potency means the concentration at half of the fitted maximal effect; nearly all actives have a fitted effect of over 30% in size
# * hit, by the source's call; i = inactive; ? = inconclusive; nt = no result shown; [ ] = remark or other dose. On the % scale 0 is the no-effect control and ±100 the full control effect.
SMILES,HCMV antiviral,FMDV inh,VACV mCherry inh,Lassa entry inh,Marburg entry inh,Vaccinia Venus
Cc1ccc(-c2nnc(Nc3ccc(O)cc3)c3ccccc23)cc1S(=O)(=O)NCC1CCCO1 (centres undefined),-71*,8%,?,-24%[46.1 µM],10%[46.1 µM],-25%
O=S(=O)(c1ccc2c(c1)C(=NO)c1cc(S(=O)(=O)N3CCCCC3)ccc1-2)N1CCCCC1,-102*,?,1.8µM*,6.3µM*,?,1.4µM*
COc1ccc(CNC(=O)CSc2c3c(nc4ccc(Cl)cc24)CCCC3)cc1,-37,?,-6%,4%[46.1 µM],21%[46.1 µM],-10%
O=C(CCN1C(=O)/C(=C\c2ccccc2)SC1=S)NNC(=O)c1cccnc1,-62*,0%,-7%,?,?,-8%
Cc1nn(-c2ccccc2)c(OC(=O)c2ccccc2)c1S(=O)(=O)c1ccccc1,3,13%,-15%,6%[46.1 µM],?,-3%
O=C(Cc1ccc(-c2ccccc2)cc1)NCCS(=O)(=O)N1CCN(c2ccccc2F)CC1,32,-9%,i,?,nt,-19%
COc1ccc(-n2cc(-c3ccccc3)c3c(NC4CCCC4)ncnc32)cc1,?,?,-8%,?,nt,-4%
Cc1ccccc1/C=N/Nc1nc2ccccc2[nH]1,-10,20%,?,?,-27%[46.1 µM],-11%
COc1ccccc1/C=C/c1nc2ccccc2s1,nt,nt,14%,nt,nt,-10%
COCCn1c(C)cc(C(=O)COC(=O)c2cccnc2SC)c1C,53,-64%,-1%,?,?,-13%
COc1ccccc1Oc1ccc(S(=O)(=O)N2CCOCC2)cc1S(=O)(=O)N1CCOCC1,-29,20%,nt,17%,-2%,-10%
COc1ccc(-c2c(C)nn3c(N4CCC(C(=O)NCCN(C)C)CC4)cc(C)nc23)cc1OC,34,20%,nt,1%,21µM*,nt
CN1CCN(C(=O)c2ccc3c(c2)N(Cc2ccc(Cl)cc2)C(=O)c2ccccc2S3(=O)=O)CC1,-12,11%,-5%,1%[46.1 µM],0%[46.1 µM],-5%
COc1ccc(C)cc1NC(=O)CSc1nnc(COc2ccc(Cl)cc2)n1Cc1ccco1,-84*,-28%,nt,-21%,?,nt
COCC(C)n1c(C)cc(C(=O)COC(=O)c2c(NC(C)=O)sc(C)c2C)c1C (centres undefined),-5,?,-17%,?,2.6µM*,-10%
O=S(=O)(NCCc1csc(-c2cccc(F)c2)n1)c1cc(F)ccc1F,-106*,32%,-15%,-3%[46.1 µM],nt,-3%
COCc1c(C(=O)OCc2nc(N)nc(Nc3ccccc3C)n2)oc2ccccc12,-19,-5%,nt,?,23µM*,nt
CCN(CC)CCCN1C(=O)C2=C(C1=O)C1N(C)c3ccccc3[C@@]13C[C@@H](CO)N(C(=O)CCC(=O)OC)C3=N2 (some centres undefined),nt,nt,nt,?,7%[14.2 µM],nt
CC(Oc1ccc(F)cc1)C(=O)Nc1nc(-c2ccccn2)cs1 (centres undefined),-90*,?,?,?,?,?
COc1ccc(N/C=C/c2nc(SC)nnc2C)cc1,-86*,-16%,-13%,-21%[46.1 µM],?,-2%
COc1ccc([N+](=O)[O-])c(S(=O)(=O)c2ccccc2)n1,-97*,32µM*,11µM*,7.1µM*,?,11µM*
O=C(Nc1ccncc1)c1ccc(Cl)c(S(=O)(=O)N2CCc3ccccc32)c1,-69*,?,-19%,7.9µM*,?,-25%
Cc1cc(C)n(Cc2ccc(C(=O)N/N=C/c3ccc(-c4ccc([N+](=O)[O-])cc4)o3)o2)n1,-64*,-24%,-3%,-12%,?,-18%
O=C(c1ccc(CSc2nc3ccncc3n2Cc2ccccc2F)cc1)N1CCCCC1,-62*,29%,-23%,nt,6%[46.1 µM],-19%
CCOc1ccc(CN2C(=O)c3ccccc3Sc3ccc(C(=O)NCc4ccc(C)cc4)cc32)cc1,-5,-6%,-20%,?,10µM*,-19%
SMILES,HCMV antiviral,FMDV inh,VACV mCherry inh,Lassa entry inh,Marburg entry inh,Vaccinia Venus
CC(=O)[C@@]1(O)[C@H](O)CC2C3CCC4CC(O)CC[C@]4(C)C3CC[C@@]21C (some centres undefined),nt,-5%,nt,nt,nt,nt
COc1ccc(-c2c[n+](CC(=O)c3cccs3)c3n2CCC3)cc1,1,0%,-3%,-11%,-17%,-23%
COc1ccccc1NC1=C(NC(C)=O)C(=O)c2ccccc2C1=O,-66*,6%,nt,nt,nt,nt
COc1ccc(/C=N/Nc2snc(SC)c2C#N)cc1OC,82,-2%,nt,6.3µM*,?,-29%
CCCn1c(SCC(=O)NC2CCCC2)nnc1-c1cccnc1,-28,10%,-11%,nt,?,-8%
CC(C)C(=O)NNC(=O)CSc1ncnc2c1cnn2-c1ccccc1Cl,-65*,-26%,nt,nt,nt,nt
Cc1ccc2nc(CO)[nH]c2c1,nt,nt,12%,nt,nt,-1%
COc1ccc(/C=C/c2cccc[n+]2C)c(O)c1,-32,13%,nt,nt,nt,nt
COCc1c(C(=O)N2CCN(C)CC2)cnn1-c1ncc2c(n1)-c1ccccc1CCC2,nt,-10%,-24%,nt,nt,-12%
COc1cc(NC(=O)N2CCc3nc(NCc4cccc(Oc5ccccc5)c4)ncc3C2)cc(OC)c1OC,-92*,?,10µM*,nt,nt,?
Cc1ccc(C)c(/C=C/C(=O)c2ccccc(=O)c2O)c1,-101*,?,14µM*,?,?,?
O=C1CN(C(=O)COC(=O)c2ccc(Br)o2)c2ccccc2N1,-102*,-3%,nt,nt,nt,nt
CC(C)OC(=O)C1CC(C)(O)C(=O)C(C(=O)OC(C)C)C1c1ccc([N+](=O)[O-])cc1 (centres undefined),-64*,?,?,-17%[46.1 µM],?,2%
Cc1ccc(Oc2ccc(S(=O)(=O)N3CCOCC3)cc2C(N)=O)c(-n2nc3ccccc3n2)c1,-85*,-23%,nt,?,?,?
C=C(C)Cn1c(SCC(=O)Nc2cc(C)ccc2C)nc2sc3c(c2c1=O)CCCC3,5,-24%,-2%,26%[46.1 µM],6%[46.1 µM],-7%
Cc1cccc(OC(=O)Cn2c(C(F)(F)F)nc3ccccc32)c1,24,-8%,-8%,9%,?,-3%
COc1ccc(C(=O)Nc2ccc3nc(N4CCC(C)CC4)cc(C)c3c2)cc1,-28,32µM*,-14%,13%[46.1 µM],?,-12%
CCn1c(C)c(C(=O)O)c2cc(OC)ccc21,-9,-18%,nt,0%,?,5%
Cc1c(C(=O)NCC(C)(C)CN(C)C)cnn1-c1nccc(-c2ccccc2F)n1,nt,-4%,-13%,nt,nt,-7%
COc1ccc(-n2cnc3sc(-c4ccccc4)cc3c2=O)cc1,-87*,nt,-27%,?,?,-24%
CN1CCN(C(=O)c2ccc3c(=O)n(Cc4ccc5c(c4)OCO5)c(=S)[nH]c3c2)CC1,nt,nt,-17%,nt,nt,-9%

# Assay outcomes: PubChem BioAssay, National Center for Advancing Translational Sciences (NCATS)
